From PubChem BioAssay (NCI)
This is part of a sample that, as a whole, favours compounds with a hit. Of some 83,000 tested, about 20% had one in any assay.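 Negative percent growth values reflect cell death: -40 means 40% of the cells present at the start died, and -100 means all died.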 Activity calls are given as the source filed them. The calls were made as follows: active = growth percent below 10; inactive = the rest.

These molecules were tested on BT-549 breast (assay: NCI-60 one-dose screen, 48 h (100 = growth as untreated, 0 = no growth, -100 = all killed)). Conditions: 10 µM.

SMILES | growth
C=CCN(CC=C)C(=O)[C@H](CC)[C@@H]1CC[C@@H](C)[C@@H]([C@H](C)[C@@H](O)[C@@H](C)C(=O)[C@H](CC)C2O[C@]3(C=C[C@@H](O)[C@]4(CC[C@@](C)([C@H]5CC[C@](O)(CC)[C@H](C)O5)O4)O3)[C@H](C)C[C@@H]2C)O1 (some centres not stated) | 27.3% (inactive)
O=C1CCn2c1c(O)c1ccccc1c2=O | 113% (inactive)
COc1ccc(-c2cc(-c3ccccc3)nc(SCCCCCCC(=O)NO)n2)cc1 | 85.4% (inactive)
Cc1ccc(NC(=S)NNC(=S)Nc2ccc(C)cc2)cc1 | 71.7% (inactive)
c1cncc(-c2csc(-c3c[nH]c4ccccc34)n2)c1 | 89.2% (inactive)
CN(C)CCOc1cccc(-c2nc3sccn3c2-c2ccnc(S(C)(=O)=O)n2)c1 | 104% (inactive)
CC(C)(C)c1ccc(S(=O)(=O)N[C@H]2CC[C@H]3[C@@H]4CCc5cc(OS(=O)(=O)O)ccc5[C@H]4CC[C@]23C)cc1 | 47.5% (inactive)
CC(C)c1ccc(C(C)C(=O)N(CC2=C(C(C)c3ccccn3)c3ccccc3C2)C(C)C)cc1 (configuration not stated) | 69.6% (inactive)
Cc1c2cnccc2c(C)c2c1c1cc(O)ccc1n2C(C)C | -2.72% (active)
CCc1ccc(C2=NN(c3ccc(S(C)(=O)=O)cc3)C(=O)CC2)cc1 | 21.9% (inactive)
COc1cc2c(cc1NC(=O)C(Cl)Cl)-c1ccc(NC(=O)C(Cl)Cl)cc1C2 | 69.3% (inactive)
COc1cc(/C=C2\CCCC3=C2NC(N)=NC3c2cc(OC)c(OC)c(OC)c2)cc(OC)c1OC (configuration not stated) | -38.7% (active)
